Many of the other results were omitted from the sample, so hits are more common in it than they were.
IDE exosite inh – exo-site inhibitors of human IDE, primary screen, biochemical, fluorescence anisotropy, probe displacement; AID 1259349, 2017; z-score at 20 µM; purified IDE, FL-6b probe fluorescence polarization; hits give low values; Insulin-degrading enzyme (Homo sapiens), P14735; 6.3% of 17,000 active;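 active means z-score of -3 or lower, meaning strong loss of probe binding signal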;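 further: His-tagged human IDE residues 42-1019 made in E. coli with 30 nM FL-6b probe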
Target sequence (P14735 42-1019 limits assumed): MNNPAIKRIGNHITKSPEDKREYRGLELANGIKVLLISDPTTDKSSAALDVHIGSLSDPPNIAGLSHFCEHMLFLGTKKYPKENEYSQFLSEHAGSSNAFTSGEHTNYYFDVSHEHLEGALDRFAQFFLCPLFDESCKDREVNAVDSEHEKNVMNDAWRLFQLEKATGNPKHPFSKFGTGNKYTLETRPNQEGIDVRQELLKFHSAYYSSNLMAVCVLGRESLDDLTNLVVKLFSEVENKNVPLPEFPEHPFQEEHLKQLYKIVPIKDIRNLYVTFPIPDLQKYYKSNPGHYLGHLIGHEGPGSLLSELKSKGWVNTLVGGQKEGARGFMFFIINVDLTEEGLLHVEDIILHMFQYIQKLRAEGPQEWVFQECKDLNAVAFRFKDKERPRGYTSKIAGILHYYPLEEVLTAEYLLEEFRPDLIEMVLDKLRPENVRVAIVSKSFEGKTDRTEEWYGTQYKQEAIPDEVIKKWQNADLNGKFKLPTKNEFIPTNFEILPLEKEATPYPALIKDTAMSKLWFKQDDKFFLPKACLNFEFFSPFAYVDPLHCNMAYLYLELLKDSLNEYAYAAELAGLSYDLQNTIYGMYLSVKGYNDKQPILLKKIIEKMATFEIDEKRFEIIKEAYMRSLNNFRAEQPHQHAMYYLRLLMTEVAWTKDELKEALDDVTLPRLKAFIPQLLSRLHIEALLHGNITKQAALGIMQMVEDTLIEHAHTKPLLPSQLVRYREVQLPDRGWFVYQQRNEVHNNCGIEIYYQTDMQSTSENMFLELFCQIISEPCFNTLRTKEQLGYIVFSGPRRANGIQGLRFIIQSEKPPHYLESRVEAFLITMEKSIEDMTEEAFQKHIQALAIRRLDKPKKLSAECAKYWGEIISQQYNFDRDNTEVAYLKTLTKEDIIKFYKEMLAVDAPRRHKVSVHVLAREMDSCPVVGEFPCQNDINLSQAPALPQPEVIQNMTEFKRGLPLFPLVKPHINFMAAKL
* = called active by the depositor.

SMILES	IDE exosite inh
COc1ccc2c3c(n(C)c2c1)[C@@H](CO)N(CC1CC1)CC31CN(C(=O)CC2CC2)C1	-0.3
COc1ccccc1NC(=O)N1CC(=O)N2[C@H](CO)[C@H](c3ccc(-c4cccc(C)c4)cc3)[C@@H]2C1	-3.7*
COc1ccc2c3c(n(C)c2c1)[C@H](CO)N(Cc1cccc(Cl)c1)CC31CCN(C(=O)C2CC2)CC1	-1.6
CN1CCCCN2[C@H](C1)[C@@H](c1ccc(-c3ccccc3)cc1)[C@@H]2CO	2.1
CCCC#Cc1ccc([C@H]2[C@@H](CO)N(C(=O)C3CCC3)[C@H]2C#N)cc1	0.12
COc1cccc(S(=O)(=O)N2CCCCN3[C@H](CO)[C@@H](c4ccc(-c5ccccc5)cc4)[C@H]3C2)c1	2.5
COCC(=O)N1CC2(C1)[C@H](c1ccc(-c3ccc(C)cc3)cc1)[C@H](CO)N2C(C)=O	0.46
CCC(=O)N1CCCCN2[C@H](CO)[C@@H](c3ccc(C#Cc4cccnc4)cc3)[C@@H]2C1	-5.2*
O=C(C1CCOCC1)N1CC(=O)N2[C@H](CO)[C@@H](c3ccc(/C=C/c4ccccc4)cc3)[C@H]2C1	-2.1
CC(C)C#Cc1ccc([C@H]2[C@@H](CO)N3CCCCN(CC4CC4)C[C@H]23)cc1	0.86
COc1cccc(-c2ccc([C@@H]3[C@@H](CO)N4CCCCN(Cc5cncnc5)C[C@@H]34)cc2)c1	-3
O=C(C[C@@H]1CC[C@H]2[C@@H](COC[C@@H](O)CN2C(=O)Cc2ccccc2)O1)NC1Cc2ccccc2C1	0.65
O=C(C1CCOCC1)N1CC(=O)N2[C@H](C1)[C@@H](c1ccc(C#Cc3cccc(F)c3)cc1)[C@@H]2CO	-9.4*
COc1ccccc1CN1C[C@@H]2N[C@H](C1)C2c1ccc(-c2ccncc2)cc1 (stereo not given in full)	0.34
O=C(Nc1ccccc1F)N1CCCCN2[C@H](CO)[C@H](c3ccc(-c4cccnc4)cc3)[C@H]2C1	-0.4
COCC(=O)N1CCCCN2[C@H](CO)[C@H](c3ccc(C#Cc4cccnc4)cc3)[C@@H]2C1	-3.1*
CO[C@H](CN(C)S(=O)(=O)c1ccc(C)cc1)[C@@H](C)CN(C(=O)Nc1ccccc1F)[C@H](C)CO	-0.39
N#C[C@@H]1[C@H](c2ccc(C#Cc3ccccc3F)cc2)[C@@H](CO)N1C(=O)C1CCC1	-4.8*
CC(C)NC(=O)N1CCCCN2[C@@H](CO)[C@@H](c3ccc(Br)cc3)[C@@H]2C1	0.63
O=C(Cc1ccccn1)N[C@@H]1CC[C@@H](CCNS(=O)(=O)c2cccc(F)c2)O[C@H]1CO	-0.68
O=S(=O)(c1ccccc1F)N1CCCCN2[C@H](C1)[C@H](c1ccc(-c3ccccc3)cc1)[C@@H]2CO	0.64
Cc1ccccc1-c1ccc([C@H]2[C@@H](CO)N3C(=O)CN(C(=O)Nc4ccc(F)cc4)C[C@@H]23)cc1	-10*
O=C(NC[C@H]1N[C@H](CO)[C@@H]1c1ccc(-c2ccccc2)cc1)C1CCC1	-3.5*
COc1ccc(C#Cc2ccc([C@H]3[C@@H](CO)N4C(=O)CN(C(C)=O)C[C@H]34)cc2)cc1	1.7
COCC(=O)N1CC(=O)N2[C@H](CO)[C@H](c3ccc(C#CCc4ccccc4)cc3)[C@H]2C1	-2.9
SMILES	IDE exosite inh
COc1cccc(-c2ccc([C@H]3[C@@H](C#N)N(C(=O)c4ccccn4)[C@@H]3CO)cc2)c1	-4.3*
CC(=O)N1CCCCN2[C@H](CO)[C@H](c3ccc(-c4ccncc4)cc3)[C@H]2C1	3.3
COCC(=O)N1[C@@H](C#N)[C@@H](c2ccccc2-c2cccc(F)c2)[C@@H]1CO	0.96
O=C(Cc1cccnc1)N1CC(=O)N2[C@H](C1)[C@@H](c1ccc(/C=C/c3ccccc3)cc1)[C@@H]2CO	-4.7*
N#C[C@H]1[C@H](c2ccc(C#Cc3ccccc3F)cc2)[C@H](CO)N1C(=O)C1CCC1	2.2
O=C(Nc1ccc(F)cc1)N1CCCCN2[C@H](CO)[C@@H](c3ccc(C#Cc4ccccn4)cc3)[C@H]2C1	2
COc1ccc(-c2ccc([C@@H]3[C@@H](CO)N(C(=O)C4CCCC4)[C@H]3C#N)cc2)cc1	1.3
C/C=C/c1ccc([C@H]2[C@@H](CO)N(C(C)=O)[C@H]2CN(CC(C)C)C(C)=O)cc1	2.9
N#C[C@H]1[C@H](c2ccc(C#Cc3ccccc3F)cc2)[C@@H](CO)N1C(=O)C1CC1	3.4
CCCC#Cc1ccc([C@@H]2[C@H](CO)N3CCCCN(Cc4cccnc4)C[C@@H]23)cc1	0.86
COc1ccc(-c2ccc(C3[C@H]4CNC[C@@H]3N4C(=O)NC3CCCC3)cc2)cc1 (stereo not given in full)	3
N#C[C@H]1[C@@H](c2ccc(C#Cc3ccc(F)cc3)cc2)[C@H](CO)N1C(=O)C1CCCC1	5.4
Cc1ccccc1S(=O)(=O)N1C[C@@H]2N[C@H](C1)C2c1ccc(-c2ccc(C#N)cc2)cc1 (stereo not given in full)	1.9
CCCNC(=O)N1CC(=O)N2[C@@H](CO)[C@@H](c3ccc(C#Cc4cccc(OC)c4)cc3)[C@@H]2C1	-1.3
COc1ccc(NC(=O)N2CCCCN3[C@H](C2)[C@@H](c2ccc(-c4ccccc4C)cc2)[C@@H]3CO)cc1	-4.1*
Cc1cccc(-c2ccc([C@H]3[C@@H](CO)N4CCCCN(Cc5ccncc5)C[C@@H]34)cc2)c1	-5.8*
O=C(NC[C@H]1[C@@H](c2ccccc2)[C@@H](CO)N1C(=O)C1CCC1)NC1CCCC1	-0.093
COc1cc(CN2CC3(CCN(C(=O)Nc4c(C)noc4C)CC3)c3c(n(C)c4cc(OC)ccc34)[C@H]2CO)cc(OC)c1	-3.4*
OC[C@H]1[C@@H](c2ccc(-c3ccc(F)cc3)cc2)[C@H]2CN(Cc3cccnc3)CCCCN21	3.4
CCN(C[C@H]1[C@H](c2ccccc2)[C@@H](CO)N1CC1CC1)C(=O)c1ccccn1	-1.5
O=C1CN(S(=O)(=O)Cc2ccccc2)C[C@H]2[C@@H](c3ccc(C#Cc4ccc(F)cc4)cc3)[C@H](CO)N12	1.3
CN(C)C(=O)C[C@H]1CC[C@@H]2[C@H](COC[C@@H](O)CN2C(=O)C2CCOCC2)O1	-0.1
CCCNC(=O)N1[C@H](C#N)[C@@H](c2ccccc2-c2ccccc2F)[C@H]1CO	-0.42
CCS(=O)(=O)N1CC(=O)N2[C@H](C1)[C@H](c1ccc(-c3ccc(F)cc3)cc1)[C@@H]2CO	1.3
CO[C@H](CN(C)C(=O)Nc1ccc(Cl)cc1)[C@@H](C)CN(Cc1ccccc1Cl)[C@@H](C)CO	1.4
SMILES	IDE exosite inh
O=C(C1CCOCC1)N1CC(=O)N2[C@H](CO)[C@@H](c3ccc(C#CCc4ccccc4)cc3)[C@@H]2C1	-0.28
CCCNC(=O)N1CC(=O)N2[C@H](C1)[C@@H](c1ccc(C#Cc3cccc(F)c3)cc1)[C@@H]2CO	-3
CCCC#Cc1ccc([C@H]2[C@@H](CO)N3C(=O)CN(C(=O)Nc4cccc(F)c4)C[C@@H]23)cc1	0.51
O=C(NC1CCCC1)N1CCCCN2[C@H](CO)[C@H](c3ccc(-c4cccnc4)cc3)[C@@H]2C1	-2
Cc1cccc(S(=O)(=O)N2CCCCN3[C@H](CO)[C@H](c4ccc(C#CC(C)C)cc4)[C@H]3C2)c1	4
Cc1ccccc1-c1ccc([C@H]2[C@H](CO)N3C(=O)CN(C(=O)c4ccc(F)cc4)C[C@@H]23)cc1	-16*
CCCNC(=O)N1CC(=O)N2[C@H](C1)[C@@H](c1ccc(-c3ccccc3)cc1)[C@@H]2CO	-5.6*

Compound activity deposited in PubChem BioAssay by Broad Institute.
